Compound activity: PubChem BioAssay, The Scripps Research Institute Molecular Screening Center
ssDAF-12 act = activates DAF-12 receptor from parasite S. stercoralis; HEK293 ssDAF-12/GRIP1 lit1-tk-luc reporter, luminescence; % of 3 µM dafachronic acid response; 370,000 tested, 1% active; activation, % at 6.8 µM;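 active means activation above the mean over all tested compounds plus 3 SD, cut at about 0.9% in these data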;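 further: 0% = DMSO-only wells and 100% = 3 µM delta7-dafachronic acid wells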
DAX1 inh-1 = inhibits human nuclear receptor DAX1 | P51843 | 340,000 tested, 0.99% active | HEK293 Gal4-DAX1 luciferase reporter, luminescence | inhibition, % at 6.75 µM;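 active means inhibition above the mean over all tested compounds plus 3 SD, cut at about 4.2% in these data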;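 further: 0% = DAX1-transfected cells with DMSO and 100% = empty-vector control cells with DMSO; inhibition shows as a rise in luminescence from relieved DAX1 repression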
Target sequence (P51843 207-470 limits assumed): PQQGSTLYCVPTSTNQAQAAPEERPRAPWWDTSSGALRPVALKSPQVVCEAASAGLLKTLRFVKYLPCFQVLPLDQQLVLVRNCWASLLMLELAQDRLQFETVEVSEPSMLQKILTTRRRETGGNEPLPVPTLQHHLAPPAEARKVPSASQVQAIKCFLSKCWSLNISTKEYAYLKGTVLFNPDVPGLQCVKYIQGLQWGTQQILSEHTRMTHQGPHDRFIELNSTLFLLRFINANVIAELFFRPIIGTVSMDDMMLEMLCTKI
hgDAF-12 ag = hgDAF-12 agonism, primary luciferase screen | HEK293 GAL4-hgDAF12 UAS-luciferase reporter, agonist luminescence; normalized to butyrate control | activation, % at 6.8 µM | 370,000 tested, 1.8% active;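 active means activation above a cutoff set at the mean of all screened compounds plus 3 SD, cut at about 10% in these data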;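 further: 0% = DMSO wells and 100% = sodium butyrate wells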
AHR act = activates the human aryl hydrocarbon receptor | 320,000 tested, 2.5% active | P35869 | AID 2796 | activation, % at 5 µM | AHR-responsive luciferase reporter cells, luminescence; in the data active means activation above about 47%;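 further: 0% = vehicle wells and 100% = reference agonist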
DAX1 inh-2 = inhibitors of DAX1 repression of SF-1 activated StAR promoter | HEK293T StAR-luciferase reporter, SF-1/DAX-1 repression relief | inhibition, % at 6.8 µM | 370,000 tested, 1.1% active;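 active means inhibition above the mean over all tested compounds plus 3 SD, cut at about 3.6% in these data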;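 further: 0% = DAX-1 cells with DMSO and 100% = cells lacking DAX-1 with DMSO; higher inhibition means more luminescence from relief of DAX-1 repression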
hcDAF12 agonist = H. contortus DAF-12 activation, primary screen | HEK293 hcDAF-12 lit1-tk-luc reporter, luminescence; 0% DMSO, 100% Δ7-dafachronic acid | activation, % at 6.8 µM | 370,000 tested, 1.4% active | AID 652067;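 active means activation above the mean of all tested compounds plus 3 SD, cut at about 5.5% in these data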;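 further: 100% = response to 3 µM Δ7-dafachronic acid high control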
* marks the source's active call; other numbers are inactive results; / = no result given. Only some compounds are listed: those with a hit (about 5.7% of all), similar ones and a draw of the others.

SMILES	ssDAF-12 act	DAX1 inh-1	hgDAF-12 ag	AHR act	DAX1 inh-2	hcDAF12 agonist
CC(C)C[C@H]1COc2ccc(Cl)cc2S(=O)(=O)N1C[C@H](NC(=O)OC(C)(C)C)C(C)C	-1	/	-3	/	0	-1
O=S(=O)(NCc1ccco1)c1cnc(Cl)c(Br)c1	-1	0	2	-1	1	4
Oc1[nH]c2ccc(Br)cc2c1N=NC(=S)Nc1ccc(F)cc1	-1	1	1	75*	0	4
COc1ccc2c(c1OC)C(=O)OC2Nc1nc(-c2ccc([N+](=O)[O-])cc2)cs1 (stereo not drawn)	1.6*	2	5	0	0	3
Cc1c(C(=O)NNc2c(Cl)cccc2Cl)n(C)oc1=O	-1	6.2*	-2	-2	1	-2
Cc1ccc(NC(=O)Nc2nc3ccccc3s2)cc1NC(=O)Nc1nc2ccccc2s1	-1	1	0	54*	0	0
C/C(=N\NC(=O)C1CC1c1ccccc1)c1ccc(C)s1 (stereo not drawn)	-1	0	-1	75*	-1	-1
O=C(Nc1ccccc1-c1nc2ccccc2s1)c1ccco1	0	-1	2	38	0	2
CCOCC(=O)Nc1c(C(=O)OCC)oc2ccccc12	-2	0	2	68*	0	0
C=CCCC(=O)N(Cc1ccccc1)c1ccccc1C(=O)Nc1cc(OC)ccc1OC	-1	/	-1	/	-1	-5
COc1cccc(C(=O)NNC(=O)c2ccc3ccccc3c2O)c1	1.6*	-1	4	-1	0	4
CCS(=O)(=O)c1ncc(Cl)c(C(=O)Nc2ccccc2OC)n1	0	3	0	35	0	1
O=C(C1=C(O)C(=O)N(c2ncccn2)C1c1ccc(F)cc1)c1ccco1 (stereo not drawn)	0	-1	-2	29	0	5
Cc1csc(SCC(=O)Nc2sccc2C(N)=O)n1	-1	0	11*	7	0	0
C=CCc1cc(C)ccc1OCCOCCn1ccnc1	-2	0	-3	55*	0	-3
Nc1nc(-c2ccc(Oc3ccccc3)cc2)cs1	-1	1	6	7	0	0
CCc1c(C)nc(SCC(=O)Nc2ccc(Br)cc2)[nH]c1=O	-2	0	0	1	0	0
Cn1c(=O)c2c(ncn2CC(=O)OCC(=O)Nc2cc(Cl)ccc2C#N)n(C)c1=O	1	1	0	29	0	6.0*
O=C(c1cc(-c2ccco2)on1)N1CCN(c2ccccc2)CC1	-1	0	0	-2	1	0
O=C(OCc1cn(Cc2ccc(F)cc2)nn1)N1CCCC1	0	/	-5	/	-1	-3
Cc1ccc2c(c1)[nH]c1c(=O)n(Cc3ccccn3)cnc12	0	0	3	49*	1	0
Cc1ccc(NC(=O)CN2c3cccc4cccc(c34)S2(=O)=O)cc1	-1	0	1	8	-1	0
N#Cc1ccccc1NC(=O)C1SC(=Nc2ccccc2)C(C(=O)Nc2ccc(Cl)cc2)=C1N (stereo not drawn)	-1	0	1	29	0	-2
CN(C)S(=O)(=O)c1cccc(NC(=O)CCCc2nc3ccccc3c(=O)[nH]2)c1	-1	1	1	2	1	-1
COc1ccc(C2=Nn3c(nnc3-c3ccccn3)SC2)cc1	-2	0	-1	-2	-1	-1
SMILES	ssDAF-12 act	DAX1 inh-1	hgDAF-12 ag	AHR act	DAX1 inh-2	hcDAF12 agonist
Cc1ccc(Cn2c(/C=C/c3ccco3)nc3ccccc32)cc1	-1	0	5	10	0	6.3*
Cc1cccc(Nc2nnc(SC/C(O)=C(\C#N)c3nc4ccccc4[nH]3)s2)c1C	1.0*	1	2	38	0	5
Oc1ccc(-c2nc3ccccc3s2)c(O)c1	0	1	8	8	3	1
O=C(Nc1ccccc1Cl)C1CC(=O)N(c2ccccc2)C1 (stereo not drawn)	1.3*	/	3	-1	0	-1
Cc1oc(-c2ccccc2Cl)nc1CS(=O)(=O)CC(=O)NC1CCCC1	-1	-1	-3	3	0	-1
Cc1ccc(C=C2C(=O)c3ccccc3C2=O)o1	-1	1	5	33	0	6.3*
Cc1nc2ccc(NC(=O)CSc3nnc(C)s3)cc2[nH]1	-1	3	-1	22	1	-1
CCSc1nnc(NC(=O)C2CCCCC2)s1	0	4.7*	5	20	1	1
CCCCNC(=S)Nc1cc([N+](=O)[O-])ccc1C	-1	0	-2	44	0	3
CN(N=Nc1ccc([N+](=O)[O-])cc1)c1ccccc1	6.2*	1	7	2	2	2
Cc1cccc(NC(=S)/N=C(\N)Nc2nc(C)c3ccccc3n2)c1	-2	-1	0	69*	0	-2
CCOc1c2ccc(C(=O)NCC34CC5CC(CC(C5)C3)C4)cc2nn1CC	-2	0	0	51*	0	-2
CCOC(=O)c1sc(NC(=O)c2cc(-c3cccc(O)c3)on2)c(C(=O)OCC)c1C	-2	0	-4	-1	1	0
C=CCNc1cccc2c1S(=O)(=O)N[C@@H](C)CO2	0	/	-1	/	0	0
CCOC(=O)C1(Cc2cccc(OC)c2)CCCN(C(=O)c2ccccc2C)C1 (stereo not drawn)	-1	2	3	1	0	-1
CN(C)CCCSc1nc2ccccc2s1	2.0*	1	4	-5	0	4
CN1CCS/C1=C/C=C1\SC(=S)N(CC(=O)O)C1=O	0	0	2	-2	0	2
COc1ccc(Nc2nc(-c3ccccc3)nc3ccccc23)cc1S(=O)(=O)N1CCOCC1	-2	-3	-3	4	0	-1
CC1CC2CCCC(O)=C2C(=O)O1 (stereo not drawn)	0	4.3*	-1	/	-1	1
CCC(=O)c1ccc(N2CCN(C(=O)c3cccs3)CC2)c(F)c1	-1	0	6	4	0	0
Cc1cc(N/N=C/c2ccc(O)cc2O)c2ccccc2n1	-2	-1	-1	-1	1	0
